# From article PMC4631838
# Columns and labels:
# Experiment in all cases: cross-link between two proteins; cross-linking mass spectrometry
# [1] = target: DNA-directed RNA polymerase II subunit RPB11 (UniProt P38902)
# [2] = target: DNA-directed RNA polymerase II subunit RPB9 (UniProt P27999)
# [3] = target: DNA-directed RNA polymerases I, II, and III subunit RPABC1 (UniProt P20434)
# [4] = target: DNA-directed RNA polymerases I, II, and III subunit RPABC2 (UniProt P20435)
# [5] = target: DNA-directed RNA polymerases I, II, and III subunit RPABC3 (UniProt P20436)
# Chain of DNA-directed RNA polymerases I, II, and III subunit RPABC3 (P20436 whole entry): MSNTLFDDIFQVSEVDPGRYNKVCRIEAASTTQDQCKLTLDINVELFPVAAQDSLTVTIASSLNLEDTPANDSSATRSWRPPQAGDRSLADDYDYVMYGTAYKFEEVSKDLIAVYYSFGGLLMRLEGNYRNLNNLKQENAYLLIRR
# [6] = target: DNA-directed RNA polymerase II subunit RPB7 (UniProt P34087)
# Chain of DNA-directed RNA polymerase II subunit RPB7 (P34087 whole entry): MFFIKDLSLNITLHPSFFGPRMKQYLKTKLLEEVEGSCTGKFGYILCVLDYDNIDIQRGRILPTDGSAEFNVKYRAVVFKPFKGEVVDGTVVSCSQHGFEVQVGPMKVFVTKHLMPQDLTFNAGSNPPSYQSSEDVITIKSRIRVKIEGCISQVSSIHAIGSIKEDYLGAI
# [7] = target: DNA-directed RNA polymerase II subunit RPB3 (UniProt P16370)
# Chain of DNA-directed RNA polymerase II subunit RPB3 (P16370 whole entry): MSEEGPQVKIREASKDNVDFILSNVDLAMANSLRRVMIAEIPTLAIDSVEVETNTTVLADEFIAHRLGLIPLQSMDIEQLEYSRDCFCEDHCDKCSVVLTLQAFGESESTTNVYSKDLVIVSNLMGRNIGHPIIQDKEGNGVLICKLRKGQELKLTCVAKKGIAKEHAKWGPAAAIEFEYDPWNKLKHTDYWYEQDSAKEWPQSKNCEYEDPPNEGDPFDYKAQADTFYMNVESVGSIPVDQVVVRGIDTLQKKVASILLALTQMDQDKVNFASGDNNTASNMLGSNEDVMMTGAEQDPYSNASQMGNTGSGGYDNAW
# Chain of DNA-directed RNA polymerase II subunit RPB1, P04050 (P04050 whole entry): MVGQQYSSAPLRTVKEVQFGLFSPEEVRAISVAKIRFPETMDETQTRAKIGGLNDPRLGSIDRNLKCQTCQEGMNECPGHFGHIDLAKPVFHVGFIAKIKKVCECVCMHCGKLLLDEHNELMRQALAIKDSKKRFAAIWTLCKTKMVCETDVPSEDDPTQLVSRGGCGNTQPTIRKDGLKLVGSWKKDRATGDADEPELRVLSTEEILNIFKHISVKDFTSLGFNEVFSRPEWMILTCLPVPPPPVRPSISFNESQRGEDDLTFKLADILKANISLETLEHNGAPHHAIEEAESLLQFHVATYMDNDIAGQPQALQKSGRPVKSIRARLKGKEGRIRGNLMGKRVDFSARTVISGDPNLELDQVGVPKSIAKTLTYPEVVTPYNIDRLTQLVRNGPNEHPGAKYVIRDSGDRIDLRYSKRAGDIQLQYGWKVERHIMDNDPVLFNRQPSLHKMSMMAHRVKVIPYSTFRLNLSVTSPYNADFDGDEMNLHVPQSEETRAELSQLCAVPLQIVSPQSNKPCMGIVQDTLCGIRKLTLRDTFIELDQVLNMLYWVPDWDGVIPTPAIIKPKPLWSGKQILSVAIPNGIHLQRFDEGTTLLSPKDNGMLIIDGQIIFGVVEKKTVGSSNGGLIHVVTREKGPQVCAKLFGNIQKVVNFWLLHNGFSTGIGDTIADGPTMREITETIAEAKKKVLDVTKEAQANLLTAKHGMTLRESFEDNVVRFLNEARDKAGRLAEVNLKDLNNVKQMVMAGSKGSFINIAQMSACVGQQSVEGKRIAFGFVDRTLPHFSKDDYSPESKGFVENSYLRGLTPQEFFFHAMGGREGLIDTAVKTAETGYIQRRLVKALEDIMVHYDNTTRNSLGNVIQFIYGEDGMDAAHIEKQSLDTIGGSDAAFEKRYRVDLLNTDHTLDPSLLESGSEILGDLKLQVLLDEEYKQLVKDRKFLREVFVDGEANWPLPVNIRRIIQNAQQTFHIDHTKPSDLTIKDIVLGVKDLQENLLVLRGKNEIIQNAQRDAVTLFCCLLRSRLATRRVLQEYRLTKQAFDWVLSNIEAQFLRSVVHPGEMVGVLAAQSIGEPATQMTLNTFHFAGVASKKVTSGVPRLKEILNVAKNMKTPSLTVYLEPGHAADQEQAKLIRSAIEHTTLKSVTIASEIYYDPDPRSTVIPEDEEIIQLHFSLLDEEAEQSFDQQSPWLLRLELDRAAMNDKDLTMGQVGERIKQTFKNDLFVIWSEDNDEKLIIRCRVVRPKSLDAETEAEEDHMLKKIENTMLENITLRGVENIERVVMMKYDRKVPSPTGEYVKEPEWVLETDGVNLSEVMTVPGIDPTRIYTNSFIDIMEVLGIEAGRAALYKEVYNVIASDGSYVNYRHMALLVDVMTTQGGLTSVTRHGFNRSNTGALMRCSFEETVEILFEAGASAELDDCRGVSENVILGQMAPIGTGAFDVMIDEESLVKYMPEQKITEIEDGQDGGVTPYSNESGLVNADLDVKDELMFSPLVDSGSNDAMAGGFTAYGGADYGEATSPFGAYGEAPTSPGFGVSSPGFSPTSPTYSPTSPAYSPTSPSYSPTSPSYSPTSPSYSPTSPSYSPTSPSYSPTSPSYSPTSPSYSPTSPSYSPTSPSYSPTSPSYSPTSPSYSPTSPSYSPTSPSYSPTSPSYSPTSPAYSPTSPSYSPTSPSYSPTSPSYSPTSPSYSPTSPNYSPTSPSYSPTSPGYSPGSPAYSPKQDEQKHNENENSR
# Chain of DNA-directed RNA polymerases I, II, and III subunit RPABC2 (P20435 whole entry): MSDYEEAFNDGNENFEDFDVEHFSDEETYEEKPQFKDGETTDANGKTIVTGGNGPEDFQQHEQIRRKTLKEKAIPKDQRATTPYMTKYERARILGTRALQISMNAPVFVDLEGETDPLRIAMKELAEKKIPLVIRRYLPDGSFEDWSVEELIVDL
# Chain of DNA-directed RNA polymerases I, II, and III subunit RPABC1 (P20434 whole entry): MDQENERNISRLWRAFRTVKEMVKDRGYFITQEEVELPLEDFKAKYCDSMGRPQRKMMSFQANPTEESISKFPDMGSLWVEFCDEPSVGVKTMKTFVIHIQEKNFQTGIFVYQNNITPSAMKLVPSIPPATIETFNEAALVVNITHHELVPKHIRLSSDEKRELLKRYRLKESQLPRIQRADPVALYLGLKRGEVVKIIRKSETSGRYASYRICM
# Chain of DNA-directed RNA polymerase II subunit RPB2, P08518 (P08518 whole entry): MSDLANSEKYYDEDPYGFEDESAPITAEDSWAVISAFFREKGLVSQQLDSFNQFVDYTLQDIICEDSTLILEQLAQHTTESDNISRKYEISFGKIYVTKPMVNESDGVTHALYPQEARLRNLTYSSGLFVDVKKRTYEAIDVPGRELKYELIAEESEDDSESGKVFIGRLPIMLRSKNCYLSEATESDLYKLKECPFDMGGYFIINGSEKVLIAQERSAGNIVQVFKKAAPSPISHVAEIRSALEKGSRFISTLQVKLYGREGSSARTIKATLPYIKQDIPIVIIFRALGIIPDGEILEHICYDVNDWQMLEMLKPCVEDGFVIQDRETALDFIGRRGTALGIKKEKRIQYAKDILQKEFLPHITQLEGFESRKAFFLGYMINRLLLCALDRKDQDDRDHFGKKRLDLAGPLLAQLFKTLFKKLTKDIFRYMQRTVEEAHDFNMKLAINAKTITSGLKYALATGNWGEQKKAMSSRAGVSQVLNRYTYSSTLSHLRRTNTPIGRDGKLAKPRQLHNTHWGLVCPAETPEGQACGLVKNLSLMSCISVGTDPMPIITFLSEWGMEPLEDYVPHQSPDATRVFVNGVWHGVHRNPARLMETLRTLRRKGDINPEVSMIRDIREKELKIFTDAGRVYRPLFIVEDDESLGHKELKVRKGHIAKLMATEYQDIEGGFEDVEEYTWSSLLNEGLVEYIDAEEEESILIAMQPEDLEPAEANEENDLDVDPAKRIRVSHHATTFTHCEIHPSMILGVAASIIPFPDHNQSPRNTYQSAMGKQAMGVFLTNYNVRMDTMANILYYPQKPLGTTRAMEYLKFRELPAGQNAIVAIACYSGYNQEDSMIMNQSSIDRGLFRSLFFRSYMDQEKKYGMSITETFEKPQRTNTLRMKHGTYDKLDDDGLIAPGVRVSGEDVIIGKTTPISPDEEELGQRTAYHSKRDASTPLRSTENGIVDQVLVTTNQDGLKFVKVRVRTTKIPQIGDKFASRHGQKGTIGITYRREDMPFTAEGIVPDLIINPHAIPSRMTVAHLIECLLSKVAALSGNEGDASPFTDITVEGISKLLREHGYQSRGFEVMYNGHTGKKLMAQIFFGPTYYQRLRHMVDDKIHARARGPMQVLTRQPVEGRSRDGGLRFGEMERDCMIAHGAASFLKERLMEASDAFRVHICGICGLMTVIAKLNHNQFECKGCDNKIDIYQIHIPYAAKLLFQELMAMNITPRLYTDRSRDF
# Chain of DNA-directed RNA polymerase II subunit RPB9 (P27999 whole entry): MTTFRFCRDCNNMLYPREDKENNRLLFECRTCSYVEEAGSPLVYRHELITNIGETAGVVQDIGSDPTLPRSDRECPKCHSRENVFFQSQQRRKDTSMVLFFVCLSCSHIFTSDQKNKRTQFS
# Chain of DNA-directed RNA polymerase II subunit RPB11 (P38902 whole entry): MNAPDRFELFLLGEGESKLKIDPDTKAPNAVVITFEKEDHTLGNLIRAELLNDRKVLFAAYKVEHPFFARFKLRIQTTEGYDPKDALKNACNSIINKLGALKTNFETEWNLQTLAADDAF
substance,measurement,setting,value
"DNA-directed RNA polymerase II subunit RPB1, P04050",listed as a hit,[1],yes
same,listed as a hit,[2],yes
same,listed as a hit,[3],yes
same,listed as a hit,[4],yes
same,listed as a hit,[5],yes
"DNA-directed RNA polymerase II subunit RPB4, P20433",listed as a hit,[6],yes
"DNA-directed RNA polymerase II subunit RPB2, P08518",listed as a hit,[7],yes
"DNA-directed RNA polymerases I, II, and III subunit RPABC1, P20434",listed as a hit,[4],yes
